The list is not random: actives were taken first. Their share in the collection is about 4.5%.
Gli-Sufu block = blocks Gli-Sufu signaling in a luciferase reporter | inhibition, % at 5 µM | Sufu-KO-LIGHT fibroblasts, Gli luciferase reporter luminescence | actives 0.74% (n = 340,000) | AID 588413;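 active = inhibition above about 55%, limit read from the data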
Mdm2-MdmX inh = inhibitors of human Mdm2/MdmX interaction | inhibition, % at 8 µM | O15151+Q00987 | AID 485346 | actives 3% (n = 330,000) | SaOS-2 split-luciferase Mdm2/MdmX complementation, luminescence;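 active = inhibition of at least 50% at 8 µM in the primary screen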
CSC inhib = blocks cancer stem cells. inhibition, % at 7.5 µM. cancer stem cell-like cells viability, luminescence. actives 1.1% (n = 300,000); in the data active = inhibition above about 75%; tested in HMLE shEcad cells
Jurkat NFkB inh = inhibitors of the PMA/ionomycin-induced NF-kB reporter in Jurkat cells; inhibition, % at 4 µM; actives 0.53% (n = 330,000); PMA/ionomycin-induced NF-kB luciferase reporter, luminescence; AID 435003; in the data active = inhibition above about 50%
Beta cell apopt = blocks beta cell apoptosis. AID 435005. INS-1E cytokine-induced death, ATP luminescence, 48 h; percent of positive-control rescue, neutral wells zero. protection from apoptosis, % (concentration not given with the values). actives 0.8% (n = 300,000);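 active = Every replicate reaches about 75%, or at least half do and their mean reaches it too, limit read from the data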;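 note: higher means more ATP so stronger rescue from cytokine killing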
697 NFkB inh = lowers PMA/ionomycin-induced NF-kB signal in 697 B cells. 697 B-cell NF-kB luciferase reporter, 16 h. inhibition, % at 4 µM. actives 0.33% (n = 330,000). AID 435022; in the data active = inhibition above about 35%
Of the large screens only hits and unclear results are named; the others gave an inactive call.

COc1ccc(S(=O)(=O)Nc2ccc(N3CCOCC3)cc2)cc1	none
O=C(CN1CSCC1=O)N1CCN(S(=O)(=O)c2ccc(Cl)cc2)CC1	none (no result: Gli-Sufu block)
CCCCOc1ccc(C)cc1CN(CCO)CCO	none
C#CCSc1nc(-c2cccs2)ccc1C#N	none
C=CC[n+]1ccc(/C=C2\C=Cc3cc(C)ccc3N2CC)c2ccccc21	Gli-Sufu block 88.0 (no result: Mdm2-MdmX inh, CSC inhib, Jurkat NFkB inh, Beta cell apopt, 697 NFkB inh)
CCC(C)c1ccc(NC(=O)c2c([N+](=O)[O-])cnn2CC)cc1 (centres undefined)	none
CN(C(=O)c1cccc(Br)c1)C1CCS(=O)(=O)C1 (centres undefined)	none
O=C(c1cc(-c2ccc(O)cc2)on1)N1CCN(c2ccccc2)CC1	CSC inhib 104
Cc1[nH]c2ccccc2c1CN1CCN(c2ccccn2)CC1	Beta cell apopt 92.3
O=S(=O)(c1cccc(Cn2nnc(-c3ccccc3)n2)c1)N1CCOCC1	none
C=C(C)COc1ccc(-c2nc(N)ncc2-c2ccc(Cl)cc2)c(O)c1	CSC inhib 103.8
CNC(=O)c1c(NC(=O)c2ccc(S(=O)(=O)N3CCCc4ccccc43)cc2)sc2c1CCN(C)C2	CSC inhib 76
O=C(N/N=C/c1ccc[nH]1)c1sc2ccccc2c1Cl	CSC inhib 93
O=[N+]([O-])c1cc2cccnc2c2ncccc12	none
COC(=O)[C@H](CC(C)C)N(Cc1ccccc1)S(=O)(=O)N(Cc1ccccc1)[C@@H](CC(C)C)C(=O)OC	Beta cell apopt 121
CCCCC[C@@H]1C=C(C(=O)O)[C@H](c2ccc(Cl)c(Cl)c2)N1S(=O)(=O)c1ccc(C)cc1	CSC inhib 98
COC(=O)[C@H](CC(C)C)NS(=O)(=O)N(Cc1ccccc1)[C@@H](CC(C)C)C(=O)OC	none
CC(=O)C1[C@H](N(C)C)CC2C3CC=C4CC(O)CC[C@]4(C)C3CC[C@@]21C (some centres undefined)	none
CCS(=O)(=O)Nc1cccc(-c2ccc3nnc(C)n3n2)c1	none (no result: Gli-Sufu block)
CC1=Nc2cc(C(=O)O)ccc2Sc2ccc(Br)cc21	none
COc1ccc(/C=C/c2nc3ccccc3n2C)cc1	CSC inhib 88, Beta cell apopt 106
COc1ccc(/C=C/C(=O)NC(=S)Nc2ccccc2C(=O)NC2CCCCC2)cc1	Beta cell apopt 79
N#Cc1cccc(C(=O)OCC(=O)c2ccc3c(c2)NC(=O)CO3)c1	none
COC(=O)N(C)c1nc2ccccc2s1	none
COc1ccc(-c2noc(CCC(=O)N3CCN(c4ccccc4F)CC3)n2)cc1	none (no result: CSC inhib, Jurkat NFkB inh, Beta cell apopt)
N#Cc1c(NC(=O)CSc2n[nH]c(Cc3ccccc3)n2)oc(-c2ccccc2)c1-c1ccccc1	CSC inhib 102 (no result: Beta cell apopt)
CCOc1ccc2nc(NC(=O)COC)sc2c1	none
Cc1ccccc1NC(=S)N/N=C/c1ccc(O)cc1O	Beta cell apopt 87
CN1CCN(c2nc3ccccn3c(=O)c2/C=C(\C#N)S(=O)(=O)c2ccc(Cl)cc2)CC1	none
NS(=O)(=O)c1ccc(NC(=O)CCC(=O)c2ccc(Cl)s2)cc1	none
Cn1ccc(NC(=O)c2ccc([N+](=O)[O-])cc2)n1	none (no result: CSC inhib)
Cc1cccc(CCNCc2c(C(=O)O)c(C)n(-c3ccccc3)c2C)c1	none
COc1ccc(C)cc1S(=O)(=O)Nc1ccc2c(c1)OCO2	none
O=C(Cc1csc(Nc2nc(=S)[nH]c3ccccc23)n1)N1CCN(c2cccc(Cl)c2)CC1	none
CCC(C)Sc1cccc(-c2nc3cc(C)ccn3c2NCc2ccccc2)c1 (centres undefined)	CSC inhib 122.6
Cc1c(C(=O)N(Cc2ccccc2)Cc2cccs2)cnn1-c1ccc(Cl)cc1	CSC inhib 80 (no result: Beta cell apopt)
Cc1ccc(C(=O)c2ccc(O)cc2)cc1C	none
Cc1ccc(Nc2nc(N)c([N+](=O)[O-])c(N3CCC(C)CC3)n2)cc1C	CSC inhib 85
COc1ccc(/C=N/NC(=S)Nc2ccccc2[N+](=O)[O-])cc1O	CSC inhib 89 (no result: Mdm2-MdmX inh, Jurkat NFkB inh, 697 NFkB inh)
C(#CC1CCCC1)c1ccc2c(c1)COc1c3ccccc3nn1-2	none
CCOc1ccc(/C=C/C(=O)c2ccccc2)cc1OC	none
CCn1c(=O)c([N+](=O)[O-])c(N2CCN(Cc3ccc4c(c3)OCO4)CC2)c2ccccc21	Beta cell apopt 129
CCCCNc1c(-c2ccc(SC3CCCCC3)c(OC)c2)nc2ccc(C)cn12	CSC inhib 101.2
Cc1cccc(N2C(=S)N=C(Nc3c(C)cccc3C)C23CCOC(C)(C)C3)c1 (centres undefined)	Beta cell apopt 82
O=c1c2cc(NC(=S)NCCN3CCCCCC3)ccc2nc2n1CCCCC2	none
Nc1nccc(SCc2ccccc2)n1	none (no result: Mdm2-MdmX inh, CSC inhib, Jurkat NFkB inh, Beta cell apopt, 697 NFkB inh)
Oc1cccc(/C=N/N(Cc2ccccc2)c2ccccc2)c1	CSC inhib 87
O=S(=O)(Nc1c(S(=O)(=O)c2ccccc2)c2nc3ccccc3nc2n1C1CCCCC1)c1ccccc1	CSC inhib 106 (no result: Mdm2-MdmX inh, Jurkat NFkB inh, 697 NFkB inh)
COc1ccc(C2/C=C\CN(C(=O)C3CC3)[C@H](Cc3ccccc3)C(=O)N2Cc2ccc(F)cc2)cc1 (some centres undefined)	Beta cell apopt 86.0
O=c1c2cc(NC(=S)NCCCN3CCC(Cc4ccccc4)CC3)ccc2nc2n1CCCCC2	CSC inhib 101
O=C(O)Cc1ccc2sc(-c3ccccc3)nc2c1	none
CCOc1ccc(S(=O)(=O)N(C)c2ccc(OCC(=O)Nc3nc4ccccc4s3)cc2)cc1	Beta cell apopt 92
Cc1cc(C)cc(C(=O)Nc2nnc(SCC(=O)N3CCCc4ccccc43)s2)c1	CSC inhib 75
COC(=O)[C@H](CC(C)C)N(Cc1ccccc1)S(=O)(=O)N(Cc1ccc(OC)cc1)[C@@H](CC(C)C)C(=O)OC	Beta cell apopt 116
O=C1C(Cl)=C(NCc2cccnc2)C(=O)c2ccccc21	Beta cell apopt 84
C=CCn1cnc2c(oc3ccccc32)c1=O	none
O=[N+]([O-])c1cccc2ccc(/C=C/c3ccc(C(F)(F)F)cc3)nc12	CSC inhib 77.8
NCCNc1ccc(C(=O)N2c3ccccc3Sc3ccccc32)cc1[N+](=O)[O-]	CSC inhib 92
CN(C)c1ccc(C=c2c3cc(O)ccc3n3c2cc(-c2ccccc2)[n+]3C)cc1	Gli-Sufu block 72 (no result: Mdm2-MdmX inh, CSC inhib, Jurkat NFkB inh, Beta cell apopt, 697 NFkB inh)
Clc1ccc(OCCCNCc2ccccc2)c2ccccc12	CSC inhib 110
CS(=O)(=O)N1CCC(c2noc(-c3ccc(C(F)(F)F)cc3)n2)CC1	none
Cc1cc(NC(=O)c2ccc3c(c2)OCCO3)ccc1NC(=O)c1cc2ccccc2o1	none
Cc1nc2n(n1)C(O)c1cc([N+](=O)[O-])ccc1S2 (centres undefined)	none (no result: Gli-Sufu block)
CCCc1cc(=O)[nH]c(SCC(=O)NC2(C#N)CCCCC2)n1	none (no result: CSC inhib)
C(=N\NC1=Nc2cccc3cccc1c23)/c1ccccn1	Gli-Sufu block 70.0 (no result: Mdm2-MdmX inh, CSC inhib, Jurkat NFkB inh, Beta cell apopt, 697 NFkB inh)
